# This is one part of a sample in which hits are shown more often than they occur.
# KDM5B inhibitor: KDM5B demethylase inhibition. Q9UGL1. KDM5B demethylase, FDH-coupled NADH fluorescence (FDH is formaldehyde dehydrogenase). Potency, µM (titrated, usually from 57.7 µM), actives largely listed as inhibitors. 220,000 tested, 2.6% active; active means well fitted inhibition curve with a large enough effect; further: 0% is about no effect; nearly all actives have a fitted effect of over 70% in size
#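 Measured: NADH fluorescence change, 30 min, RT. System: KDM5BΔAP 200 nM final, H3K4me3 peptide, α-KG, Fe(II), ascorbate, NAD⁺ plus FDH, pH 7.5 HEPES. Compounds: titrated, 10 min pre-incubation with enzyme.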
# Active calls of the source: *; i = inactive. Potency means the concentration at half of the fitted maximal effect.
SMILES,KDM5B inhibitor
COc1ccc2c(C)cc(SCC(=O)N(C)Cc3ccccc3)nc2c1,i
COc1cccc(CNC(=O)Nc2ncc(-c3ccccc3)n2C)c1,i
Cn1c2c(c3ccccc31)CN(C(=O)Nc1ccccc1)CC2,22µM*
Cc1cc(NC(=O)Cn2ccn3nc(-c4ccccc4)c(CO)c3c2=O)no1,i
O=C(c1occc1-c1ccccc1)N1CCN(S(=O)(=O)c2c(F)cccc2F)CC1,i
CC(C)c1nnc(NC(=O)C2CC(=O)N(c3n[nH]c4cccc(F)c34)C2)s1 (centres undefined),i
Cc1noc2c(-c3ccncc3)cc(-c3cccs3)nc12,5.6µM*
O=C(O)CCC(=O)N1Cc2ccccc2CC2(CCCCN2Cc2ccccc2)C1 (centres undefined),i
COc1ccc(-c2nn(-c3ccccc3)cc2CN2CCN(C)C(C)C2)c(F)c1 (centres undefined),i
CCc1cnc(N2CCC(COc3ccc4c(cnn4CCC(=O)O)c3)CC2)nc1,40µM*
O=C(NCC1CCCO1)c1cnc2c(c1)N(Cc1ccccc1)CCC2 (centres undefined),40µM*
Fc1ccccc1CSCc1ccc(-c2nc(-c3ccccc3)no2)o1,i
O=C(CSC1=Nc2ccccc2C2=NC(c3ccccc3)C(=O)N12)Nc1cc(F)ccc1F (centres undefined),i
COc1ccc(-c2cc(-c3ccc(N4CCOCC4)nc3)cn3cncc23)cc1,i
O=C(c1ccc[nH]1)N1CCC(n2cc(-c3nc(-c4ccccc4)no3)nn2)CC1,i
CCc1cccc(NC(=O)CCS(=O)(=O)c2ccc3c(c2)oc(=O)n3C)c1,i
CC1(COc2cccnc2)COc2ccc(C(=O)NCc3ccc4c(c3)OCO4)cc2N1 (centres undefined),16µM*
CCc1ccc2nc(-c3ccncc3)cc(C(=O)O)c2c1,i
COC(=O)C(C)Oc1ccc2c(=O)c(-c3ccccc3)c(C(F)(F)F)oc2c1 (centres undefined),i
O=S(=O)(Cc1ccc(F)cc1Cl)C12CC3CC(CC(C3)C1)C2,i
CCCn1c(C(O)(c2nc3ccccc3n2CCC)C(F)(F)F)nc2ccccc21,i
Cc1cc(-c2ccc(C)c(S(=O)(=O)Nc3ccccc3F)c2)on1,i
O=C(NCc1ccc(C(=O)N2CCCC2)cc1)C1CCCCC1,i
Cc1nn(C)cc1C(=O)N1CCC2(CC1)CN(c1ncccn1)CC2CO (centres undefined),28µM*
O=C(NCCOc1ccccc1)c1nc2c(o1)CCN(Cc1ccc3[nH]ccc3c1)CC2,40µM*
SMILES,KDM5B inhibitor
COc1ccc(-c2c(C)nn3c(NC4CCCCC4)cc(C)nc23)cc1OC,i
O=C(O)c1ccc2c(c1)c(C(C(=O)O)N1CCN(Cc3cccnc3)CC1)cn2Cc1ccccc1 (centres undefined),i
CC(C)=CC(=O)N(Cc1cccs1)C1CC1,i
CCOC(=O)c1[nH]c(C)c(CCC(=O)N2CCN(c3cccc(OC)c3)CC2)c1C,i
CC(=O)NC(C(=O)N1CCC(c2nc3ccccc3s2)CC1)C(C)C (centres undefined),i
COc1ccccc1CNC(=O)c1ccc2c(c1)OCO2,i
COc1cc(NS(=O)(=O)c2cccc(Cl)c2Cl)c(C(=O)O)cc1OC,i
COc1ccc(CCNC(=O)c2cc3n(n2)CC(c2ccc4c(c2)OCO4)OC3)cc1OC (centres undefined),28µM*
Fc1cc(Nc2cnc3ccc(-n4ccnc4)nn23)cc(N2CCOCC2)c1,i
Cc1cc(CN2CCC3(CC2)CN(c2ccncn2)CC3CO)n(C)n1 (centres undefined),i
CC(C)Cc1cc(C(=O)N[C@H](C2CCNCC2)C2CC(O)C2)nc(N)n1 (some centres undefined),22µM*
CN(C(=O)CCc1cccs1)C1CCCCC1,i
Nn1c(SC(C(=O)Nc2ccc(F)cc2)c2ccccc2)nnc1-c1ccco1 (centres undefined),i
CCCc1ncncc1C(=O)N1CCCC2(CC1)CNC(=O)O2 (centres undefined),i
COc1cccc(CN2CCCC3(CCN(c4cc(C)nc(N)n4)C3)C2)c1OC (centres undefined),i
COc1ccc(C(=O)NC2CCN(c3cc(C(F)(F)F)ncn3)CC2)cc1,i
O=C(CN1CCN(c2ccc(C(F)(F)F)cn2)CC1)NC1CC1,i
CC(C)Cc1nc2nccc(-c3cccs3)n2n1,25µM*
COCCN1CCCC2(CCN(C(=O)COc3cccc(C)c3C)C2)C1=O (centres undefined),i
COc1cccc(CC(=O)N2CCC(c3n[nH]c(=O)n3-c3ccc(C)cc3)CC2)c1,i
COCC1CCN(C(=O)C2CCCN(C(=O)c3ccccc3)CCC(=O)NCC2)CC1 (centres undefined),i
O=C(CCc1c[nH]c2ccccc12)Nc1ccc(Oc2ccccc2)cc1,i
Cc1ccc(C(C)NC(=O)CSc2nc(CN3CCOCC3)nc3ccccc23)cc1C (centres undefined),i
O=C(CCc1ccc2ccccc2n1)NCCc1ccc(C(F)(F)F)cc1,i
O=[S+]1([O-])CCN(Cc2ccc(-c3cnc4c(OCc5ccccc5)nccn34)cc2)CC1,22µM*
SMILES,KDM5B inhibitor
Fc1ccc(N/N=C/c2c(F)cccc2F)c(F)c1,i
Cc1[nH]nc2ncc(C=O)cc12,i
COc1ccc(OC)c(-c2nc3c(C)cccc3cc2CN2CCCC(O)C2)c1 (centres undefined),i
COc1ccc(C2(c3ccc(OC)cc3)C=Cc3c(c(O)cc4ccccc34)O2)cc1,i
O=C(c1ccc(N2CC3CC(C2)[C@H]2CCCC(=O)N2C3)nc1)N1CCN(c2ccc(F)cc2)CC1 (some centres undefined),i
O=C(NCc1nnc2ccc(-c3ccccc3)nn12)c1ccccc1Cl,28µM*
Cc1ccc(C2(O)CCN(c3cc(C(F)(F)F)ccn3)CC2)nc1,25µM*
CCN1C(=O)CCc2cc(NS(=O)(=O)Cc3ccccc3)ccc21,i
COc1ncccc1-c1ncc2c(n1)OCCN(c1ccccc1)C2=O,i
CC1(C(=O)NCc2ccncc2)CCCc2cnc(Nc3ccccc3F)nc21 (centres undefined),i
O=S(=O)(Cc1cccc(F)c1)Cc1nc2ccccc2s1,i
COc1ccc(NC(=O)Cn2ccn3nc4c(c3c2=O)CCCCC4)cc1Cl,28µM*
CCNc1nccc(N2CCC(CC(=O)N(CC)CC)CC2)n1,i
CC(NC(=O)CCCC(=O)O)C1CC2CCC1C2 (centres undefined),i
O=C(C1CCN(C(=O)N2CC3CC(C2)[C@H]2CCCC(=O)N2C3)CC1)N1CCN(c2ccccc2)CC1 (some centres undefined),i
Cn1nnnc1C1CCCN(C(=O)C2CC2)C1 (centres undefined),i
O=C1CCCN1Cc1nc(-c2ccc(F)c(Cl)c2)no1,i
CCN(Cc1noc(CC(C)C)n1)C(=O)c1ccc(C2CCCNC2)cc1 (centres undefined),i
CCOC(=O)c1cccc(Nc2nc3ccccc3nc2NS(=O)(=O)c2ccc(C)cc2)c1,i
CCc1ccc(N2CC(c3noc(-c4ccccc4F)n3)CC2=O)cc1 (centres undefined),i
CC(Sc1c(Cl)cccc1Cl)C(=O)NCCC1=CCCCC1 (centres undefined),i
Cc1ccc(-c2cc3c(=O)n(CCNC(=O)C4CCCCC4)ccn3n2)cc1C,i
CSCC(=O)N[C@H]1CCN2C(=O)c3ccc(Cl)cc3NC(=O)[C@H]12,i
COc1ccc(Nc2cc3c(cn2)CN(Cc2ccncc2)CCN3)cn1,i
C[S+](=O)([O-])c1ccc(-c2cc(-c3cccnc3)c3cncn3c2)cc1,40µM*
